Inconclusive results are not listed. The source made the active and inactive calls. Unless noted, calls come from the whole dose curve; as a rule, active = well fitted curve in the direction sought with a large enough effect; inconclusive = small, poorly fitted or top-dose-only effect, or another doubt; inactive = no such curve, though single readings can be large; an effect the other way counts as inactive or inconclusive.
Assays:
[1] = qHTS assay for measurement of the activity of small molecule inhibitors on Zika virus induced Caspase-3 activity in human astrocytoma cells (AID 1224859)
Method in brief: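 In SNB-19 cells plated at 250 cells/well and grown 16-20 h, compounds were applied 1 h before ZIKV (2 FFU/cell). Six hours later caspase-3/7 luminescence was recorded.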

[2] = qHTS assay to identify small molecule inhibitors of chordoma cells - UCH-1 (AID 1259355); note: nearly all actives have a fitted effect of over 55% in size
Method in brief: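 Luminescent ATP read-out (CellTiter-Glo, 30min at room temperature) measured viability of UCH-1 cells exposed for 48hr to test drugs at 15 concentrations, co-dosed with a five-agent combination of auranofin, camptothecin, doxorubicin, rubitecan and topotecan.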

[3] = qHTS assay to identify small molecule inhibitors of chordoma cells - UCH-2 (AID 1259356); note: series mostly up to about 46 µM
[4] = P-glycoprotein substrates identified in KB-8-5-11 adenocarcinoma cell line, qHTS therapeutic library screen (AID 1346987); note: series mostly up to about 44 µM; nearly all actives have a fitted effect of over 65% in size
Method in brief: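 Steps: plate 500 KB-8-5-11 cells/well in DMEM + 10% FCS (colchicine removed); pin compounds in dose-response; incubate 72 h, 37 degree C, 5% CO2; add CellTiter-Glo, 5 min; read luminescence.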

[5] = Natriuretic polypeptide receptor (hNpr1) antagonism - Pilot counterscreen GloSensor control cell line (AID 1347045; calls by dose curve; note: series mostly up to about 38 µM)
Method in brief: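 Luminescence was read before and 20 min after adding 50 uM SNP, which stimulates soluble guanylyl cyclase. The HEK293 cells expressing the GloSensor cGMP sensor had been preloaded with 2% reagent for 2 h and treated with compound.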

[6] = target: Atrial natriuretic peptide receptor 1 (Homo sapiens) (UniProt P16066); experiment: Natriuretic polypeptide receptor (hNpr1) antagonism - Pilot screen (AID 1347049; calls by dose curve;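 note: agonist-evoked cGMP luminescence read 20 min after hNppA addition; series mostly up to about 58 µM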)
Method in brief: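 HEK293 cells co-expressing hNpr1 and the GloSensor pGS-40F cGMP luciferase sensor were preloaded with 2% GloSensor reagent for 2 h. Compounds were added for 30 min at room temperature, then cells were stimulated with 0.1 nM hNppA for 20 min before luminescence readout.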

[7] = NS1 protein of Zika virus - qHTS assay to identify small molecule inhibitors in human HEK 293 cells (AID 1347053); note: series mostly up to about 46 µM; nearly all actives have a fitted effect of over 55% in size
Method in brief: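 HEK 293; 20 h pre-culture, 37 C/5% CO2; cpd 1 h pre-infection; ZIKV MR766, MOI = 0.5, 24 h, 37 C; TR-FRET NS1 readout (two anti-NS1 Abs); norm. to no-virus vs infected.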

[8] = target: T1, Tyrosine-protein phosphatase non-receptor type substrate 1 (Homo sapiens) + Leukocyte surface antigen CD47 (Homo sapiens) (UniProt P78324+Q08722); experiment: CD47-SIRPalpha protein protein interaction - LANCE assay qHTS validation (AID 1347057; active = well fitted curve in the direction sought with a large enough effect in the signal ratio, with a control signal flat, not every such curve was filed as active; the % refers to the signal ratio; note: series mostly up to about 38 µM)
Method in brief: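 First, His-tagged CD47 and Eu-labelled anti-His antibody met the compound for 30 min; next, site-specifically biotinylated SIRPalpha was added for 30 min; finally streptavidin-APC was added before reading the TR-FRET ratio.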

[9] = target: T1, Tyrosine-protein phosphatase non-receptor type substrate 1 (Homo sapiens) + Leukocyte surface antigen CD47 (Homo sapiens); experiment: CD47-SIRPalpha protein protein interaction - HTRF assay qHTS validation (AID 1347058; active = well fitted curve in the direction sought with a large enough effect in the signal ratio, not every such curve was filed as active; the % refers to the signal ratio; note: series mostly up to about 38 µM)
Method in brief: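 TR-FRET read (Ch1/Ch2 ratio) of soluble extracellular CD47 and Avi-biotinylated SIRPalpha domains in PBS pH 7.4 with 0.05% IGEPAL; 7-point compound titration. Sequential 30 min room-temperature steps; non-biotinylated SIRPalpha as control inhibitor.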

[10] = target: Parathyroid hormone/parathyroid hormone-related peptide receptor (Homo sapiens) (UniProt Q03431); experiment: qHTS for PTHR1 Agonists: Optimization Screen against the NCGC LOPAC library (AID 1347079);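 note: GloSensor cAMP luminescence in HEK-293 GP2 cells expressing human PTHR1 with IBMX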
Method in brief: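 Agonist readout: GloSensor cAMP luminescence, read after 15 min at room temperature. HEK-293-derived GP2 line carries PTHR1; compounds tested as a titration for 1 hr at 37C in presence of IBMX. M-PTH (1-15) served as control.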

[11] = qHTS of pediatric cancer cell lines to identify multiple opportunities for drug repurposing: Primary screen for TC32 cells (AID 1347089); note: nearly all actives have a fitted effect of over 60% in size
Method in brief: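 Measured quantity: luminescence from CellTiter-Glo, reflecting metabolically active TC32 cells following 48 h of compound. Curves came straight from multi-point titrations, with 8 or 11 points in primary and 11 in confirmatory screening.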

[12] = qHTS of pediatric cancer cell lines to identify multiple opportunities for drug repurposing: Primary screen for DAOY cells (AID 1347090); note: series mostly up to about 46 µM; nearly all actives have a fitted effect of over 55% in size
Method in brief: (§1)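 Eight- or eleven-point concentration series, 48 h treatment at 37 degrees C in growth media; readout CellTiter-Glo luminescence. Potency and efficacy were taken from the concentration-response curves.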

[13] = target: Atrial natriuretic peptide receptor 2 (Homo sapiens) (UniProt P20594); experiment: Natriuretic polypeptide receptor (hNpr2) antagonism - Pilot subtype selectivity assay (AID 1347050; calls by dose curve)
Method in brief: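 cGMP-sensor HEK293/hNpr2 cells; 2% GloSensor reagent 2 h RT; compounds 30 min; baseline luminescence read; 1 nM hNppC agonist 20 min RT; final luminescence read by CCD camera. Antagonism = reduced post-agonist signal.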

[14] = target: T1, Tyrosine-protein phosphatase non-receptor type substrate 1 (Homo sapiens) + Leukocyte surface antigen CD47 (Homo sapiens); experiment: CD47-SIRPalpha protein protein interaction - Alpha assay qHTS validation (AID 1347059);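 note: bead proximity luminescence from CD47 binding SIRPalpha after compound preincubation with SIRPalpha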
Method in brief: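 Soluble extracellular domains: Avi-tag biotinylated SIRPalpha (25 nM) preincubated 30 min RT with compound, then 6His-CD47 (12.5 nM) 30 min; Ni-NTA acceptor and streptavidin donor beads (10 ug/mL) 30 min, AlphaScreen read. PBS pH 7.4, 0.05% IGEPAL.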

[15] = qHTS of pediatric cancer cell lines to identify multiple opportunities for drug repurposing: Primary screen for SJ-GBM2 cells (AID 1347091)
Method in brief: as §1

[16] = qHTS of pediatric cancer cell lines to identify multiple opportunities for drug repurposing: Primary screen for A673 cells (AID 1347092); note: nearly all actives have a fitted effect of over 45% in size
Method in brief: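 Cells are plated, rested 5 h, dosed by pintool, incubated 48 h, then lysed with CellTiter-Glo and read by luminescence. DMSO is the neutral control; bortezomib at 2.3 uM final is the positive control.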

[17] = P-glycoprotein substrates identified in KB-3-1 adenocarcinoma cell line, qHTS therapeutic library screen (AID 1346986); details: outcome: dose series up to 44.5 µM; note: nearly all actives have a fitted effect of over 60% in size
Method in brief: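 Resistance attributable to P-gp was assessed by comparing AC50 in KB-8-5-11 with parental KB-3-1 and by tariquidar reversal. Cells were exposed 72 h and viability read by CellTiter-Glo.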

Measured: Potency

Parathyroid hormone/parathyroid hormone-related peptide receptor (Homo sapiens), sequence (Q03431 whole entry, looked up): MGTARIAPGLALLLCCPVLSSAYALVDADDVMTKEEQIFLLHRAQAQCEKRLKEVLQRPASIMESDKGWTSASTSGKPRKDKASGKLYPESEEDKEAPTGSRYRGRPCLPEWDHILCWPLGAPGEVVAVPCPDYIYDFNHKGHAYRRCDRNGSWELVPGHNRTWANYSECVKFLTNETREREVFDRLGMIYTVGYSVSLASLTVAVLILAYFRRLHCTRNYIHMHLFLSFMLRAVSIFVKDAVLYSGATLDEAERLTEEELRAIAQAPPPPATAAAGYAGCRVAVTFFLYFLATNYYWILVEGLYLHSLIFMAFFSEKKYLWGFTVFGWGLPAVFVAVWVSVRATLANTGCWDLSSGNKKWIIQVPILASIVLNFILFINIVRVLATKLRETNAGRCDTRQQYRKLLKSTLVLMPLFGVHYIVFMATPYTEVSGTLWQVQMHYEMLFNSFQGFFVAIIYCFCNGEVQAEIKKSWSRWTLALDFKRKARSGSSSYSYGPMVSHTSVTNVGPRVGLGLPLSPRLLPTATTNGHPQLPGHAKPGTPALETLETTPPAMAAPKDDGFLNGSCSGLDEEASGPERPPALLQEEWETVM
T1 sequence (P78324 whole entry, looked up): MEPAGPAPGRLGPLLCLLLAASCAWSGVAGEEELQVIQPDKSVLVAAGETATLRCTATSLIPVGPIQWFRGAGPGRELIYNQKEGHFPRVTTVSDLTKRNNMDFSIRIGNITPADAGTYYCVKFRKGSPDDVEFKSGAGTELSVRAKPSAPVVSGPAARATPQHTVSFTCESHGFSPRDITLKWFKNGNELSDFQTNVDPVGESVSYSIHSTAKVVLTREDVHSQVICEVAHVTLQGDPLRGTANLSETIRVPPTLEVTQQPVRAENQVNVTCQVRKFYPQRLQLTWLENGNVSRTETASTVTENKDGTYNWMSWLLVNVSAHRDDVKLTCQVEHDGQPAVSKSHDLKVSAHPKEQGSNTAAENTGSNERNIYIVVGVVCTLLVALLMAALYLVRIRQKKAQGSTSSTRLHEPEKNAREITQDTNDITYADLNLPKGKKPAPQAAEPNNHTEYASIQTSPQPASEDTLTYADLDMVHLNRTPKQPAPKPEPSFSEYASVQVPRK
T1 sequence (Q08722 whole entry, looked up): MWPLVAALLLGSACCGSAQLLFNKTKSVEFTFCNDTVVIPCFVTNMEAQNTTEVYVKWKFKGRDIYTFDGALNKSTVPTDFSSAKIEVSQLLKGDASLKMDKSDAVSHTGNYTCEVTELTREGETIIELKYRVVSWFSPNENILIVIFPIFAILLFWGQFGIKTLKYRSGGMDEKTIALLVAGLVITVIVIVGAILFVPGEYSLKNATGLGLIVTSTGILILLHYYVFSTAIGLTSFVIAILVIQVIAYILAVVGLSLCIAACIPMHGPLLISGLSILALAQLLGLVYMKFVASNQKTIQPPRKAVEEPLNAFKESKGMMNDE
Atrial natriuretic peptide receptor 1 (Homo sapiens), sequence (P16066 whole entry, looked up): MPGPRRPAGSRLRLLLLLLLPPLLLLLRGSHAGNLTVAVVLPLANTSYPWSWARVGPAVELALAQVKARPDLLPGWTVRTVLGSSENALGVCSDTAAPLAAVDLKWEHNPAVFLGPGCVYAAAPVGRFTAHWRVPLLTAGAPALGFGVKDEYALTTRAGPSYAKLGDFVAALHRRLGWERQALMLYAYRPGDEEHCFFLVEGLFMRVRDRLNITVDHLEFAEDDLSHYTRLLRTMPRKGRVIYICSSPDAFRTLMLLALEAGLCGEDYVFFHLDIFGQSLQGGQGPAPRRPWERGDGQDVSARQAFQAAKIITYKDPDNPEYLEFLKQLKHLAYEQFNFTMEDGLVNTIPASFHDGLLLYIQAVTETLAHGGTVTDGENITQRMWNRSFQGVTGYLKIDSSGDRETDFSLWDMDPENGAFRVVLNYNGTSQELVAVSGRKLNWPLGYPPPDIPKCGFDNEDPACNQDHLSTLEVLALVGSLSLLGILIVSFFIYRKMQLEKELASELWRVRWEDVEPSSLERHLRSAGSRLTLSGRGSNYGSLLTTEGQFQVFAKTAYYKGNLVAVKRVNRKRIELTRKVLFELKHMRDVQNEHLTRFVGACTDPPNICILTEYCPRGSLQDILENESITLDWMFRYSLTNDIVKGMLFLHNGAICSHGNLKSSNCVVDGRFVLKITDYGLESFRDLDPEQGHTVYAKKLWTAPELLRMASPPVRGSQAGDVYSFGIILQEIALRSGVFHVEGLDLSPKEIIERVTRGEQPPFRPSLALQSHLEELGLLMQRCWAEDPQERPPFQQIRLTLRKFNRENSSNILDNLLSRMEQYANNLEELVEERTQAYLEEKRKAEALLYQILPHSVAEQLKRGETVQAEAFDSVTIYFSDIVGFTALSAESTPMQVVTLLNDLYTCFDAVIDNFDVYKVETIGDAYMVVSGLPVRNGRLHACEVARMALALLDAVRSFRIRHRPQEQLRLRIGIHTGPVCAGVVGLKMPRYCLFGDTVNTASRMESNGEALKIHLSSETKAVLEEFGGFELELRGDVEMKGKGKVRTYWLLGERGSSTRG
Atrial natriuretic peptide receptor 2 (Homo sapiens), sequence (P20594 whole entry, looked up): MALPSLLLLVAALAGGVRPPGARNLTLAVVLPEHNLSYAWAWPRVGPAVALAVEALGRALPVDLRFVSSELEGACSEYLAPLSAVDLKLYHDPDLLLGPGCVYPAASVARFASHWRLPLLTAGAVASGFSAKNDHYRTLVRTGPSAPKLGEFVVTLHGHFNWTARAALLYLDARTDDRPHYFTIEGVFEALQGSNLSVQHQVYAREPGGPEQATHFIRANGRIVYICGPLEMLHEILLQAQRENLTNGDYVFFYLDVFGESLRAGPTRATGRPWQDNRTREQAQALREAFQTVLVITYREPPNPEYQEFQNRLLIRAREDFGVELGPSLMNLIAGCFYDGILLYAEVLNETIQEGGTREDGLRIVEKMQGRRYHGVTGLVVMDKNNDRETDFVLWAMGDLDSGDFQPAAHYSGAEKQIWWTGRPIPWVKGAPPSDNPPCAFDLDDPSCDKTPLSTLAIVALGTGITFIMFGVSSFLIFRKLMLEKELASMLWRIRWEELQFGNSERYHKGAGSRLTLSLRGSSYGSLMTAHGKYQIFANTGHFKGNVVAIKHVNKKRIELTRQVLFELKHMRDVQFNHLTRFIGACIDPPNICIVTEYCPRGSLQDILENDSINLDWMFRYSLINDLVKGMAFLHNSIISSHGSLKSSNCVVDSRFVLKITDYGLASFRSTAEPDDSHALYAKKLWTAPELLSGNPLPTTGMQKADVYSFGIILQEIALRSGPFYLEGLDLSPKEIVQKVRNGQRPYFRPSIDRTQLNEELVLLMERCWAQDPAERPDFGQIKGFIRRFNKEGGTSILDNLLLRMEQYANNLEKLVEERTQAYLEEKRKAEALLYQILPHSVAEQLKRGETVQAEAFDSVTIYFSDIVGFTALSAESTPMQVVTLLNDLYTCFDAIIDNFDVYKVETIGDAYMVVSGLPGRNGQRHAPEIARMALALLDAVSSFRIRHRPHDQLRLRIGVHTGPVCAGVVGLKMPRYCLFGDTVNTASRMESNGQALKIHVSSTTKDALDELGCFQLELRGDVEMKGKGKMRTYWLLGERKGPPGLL

CNCCCN1c2ccccc2CCc2ccccc21
inactive: [1] | [2] | [3] | [4] | [5] | [6] | [7] | [8] | [9] | [10] | [11] | [12]

C[N+](C)(C)CCOC(N)=O
inactive: [1] | [2] | [3] | [4] | [5] | [6] | [13] | [7] | [8] | [14] | [10] | [11] | [15] | [16]

CCCN1C[C@H](CSC)C[C@@H]2c3cccc4[nH]cc(c34)C[C@H]21
inactive: [1] | [2] | [3] | [17] | [4] | [6] | [13] | [7] | [8] | [9] | [14] | [10] | [11] | [12] | [15] | [16]

CCCOc1ccccc1-c1nc2n[nH]nc2c(=O)[nH]1
inactive: [1] | [2] | [3] | [4] | [6] | [13] | [7] | [8] | [9] | [14] | [10] | [11] | [12] | [15] | [16]

C[C@]12CC[C@@H]3c4ccc(O)cc4C[C@@H](CCCCCCCCCS(=O)CCCC(F)(F)C(F)(F)F)[C@H]3[C@@H]1CC[C@@H]2O (stereo not given in full)
inactive: [1] | [2] | [3] | [4] | [5] | [6] | [13] | [7] | [8] | [9] | [14] | [10] | [11] | [16]

C(=C\c1ccccc1)/CN1CCN(C(c2ccccc2)c2ccccc2)CC1
inactive: [1] | [2] | [3] | [4] | [5] | [6] | [13] | [7] | [8] | [9] | [14] | [10] | [11]

Cc1nnc(SCC2=C(C(=O)O)N3C(=O)[C@@H](NC(=O)Cn4cnnn4)[C@H]3SC2)s1
inactive: [1] | [2] | [3] | [4] | [5] | [6] | [13] | [7] | [8] | [9] | [14] | [10] | [11] | [12] | [15] | [16]

CCCCCN(CCCCC)C(=O)C(CCC(=O)O)NC(=O)c1ccc(Cl)c(Cl)c1 (stereo not given)
inactive: [1] | [2] | [3] | [4] | [5] | [6] | [13] | [7] | [8] | [9] | [10] | [11] | [12] | [15] | [16]

From PubChem BioAssay (NCATS)
